KCNQ2 pot: KCNQ2 (rat) channel potentiation; CHO-K1 KCNQ2, FluxOR thallium flux fluorescence; stronger effect = higher value; B-score at 10 µM; hit rate 0.54% among 310,000;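 active means fluorescence ratio B-score at least 3 SD of library B-scores, with initial fluorescence B-score within 3 of them, cut at about 5.3 in these data; same plate scores as AID 2156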;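 further: B-score of peak minus minimum over baseline fluorescence ratio after K+ and Tl+ stimulus; positive B-score means potentiation of KCNQ2 with more thallium influx and brighter signal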
KCNQ2 inh: blocks the rat KCNQ2 potassium channel | CHO-K1 KCNQ2, FluxOR thallium flux, 20 min; stronger effect = lower value | O88943 | hit rate 1.1% among 310,000 | B-score at 10 µM;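 active means fluorescence ratio B-score at most minus 3 library SDs, with starting brightness B-score within 2 library SDs, cut at about -5.5 in these data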
Kir21 conf inh: confirmation of mouse Kir2.1 potassium channel inhibitors; shares compounds with KCNQ2 pot; Kir2.1-expressing cells, FluxOR thallium flux fluorescence; stronger effect = lower value; Tl flux remaining, % of negative control (stronger effect = lower value), % at 10 µM; hit rate 41% among 2,300;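 active means Primary-screen hit whose thallium flux fell at least 3 control SD below untreated wells in both duplicates, with normal baseline fluorescence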;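 further: 0% = blank wells without stimulus and 100% = stimulated no-compound controls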
Target sequence (P35561 whole entry, looked up): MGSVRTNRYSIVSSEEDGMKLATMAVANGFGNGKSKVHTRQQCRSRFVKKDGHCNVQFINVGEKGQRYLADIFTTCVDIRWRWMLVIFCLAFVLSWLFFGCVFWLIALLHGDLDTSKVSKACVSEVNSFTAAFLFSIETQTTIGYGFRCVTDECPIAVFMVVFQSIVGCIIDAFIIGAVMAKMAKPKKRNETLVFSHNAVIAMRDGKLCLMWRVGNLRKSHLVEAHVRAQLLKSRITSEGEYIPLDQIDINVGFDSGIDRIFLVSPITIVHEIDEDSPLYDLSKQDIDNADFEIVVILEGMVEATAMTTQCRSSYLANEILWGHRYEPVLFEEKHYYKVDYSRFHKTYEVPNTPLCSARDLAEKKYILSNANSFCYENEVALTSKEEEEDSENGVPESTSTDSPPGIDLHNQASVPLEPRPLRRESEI
HEK293 ctr: counter-screen for Kir2.1 inhibitors: effect in parental HEK293 cells; shares compounds with KCNQ2 pot; FluxOR thallium flux fluorescence; 0% = unstimulated blank wells; FluxOR signal as % of negative control (100 = no effect), % at 10 µM; hit rate 19% among 2,300;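 active means dye signal at least 3 control SD above or below untreated wells in both duplicates, raw fluorescence within 3, either direction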;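 further: percent is based on the flux ratio of peak minus minimum fluorescence over baseline F0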
CHO-K1 ctr: parental CHO-K1 activity in KCNQ2 potentiator counter-screen | hit rate 43% among 1,200 | parental CHO-K1 cells, FluxOR thallium flux fluorescence; zero = vehicle mean+3SD, 100% = vehicle-minus-blank window | AID 2282 | shares compounds with KCNQ2 pot | activity increase over 3SD of controls, % at 10 µM;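 active means signal rise of at least 3 SD above the untreated control mean, in both duplicate wells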;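 further: counter screen of KCNQ2 potentiator hits so any rise reflects channel-independent effects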
KCNQ1 sel pot: human KCNQ1 counter-target activity of KCNQ2 potentiators; shares compounds with KCNQ2 pot; CHO KCNQ1 stable, FluxOR thallium flux fluorescence; beyond 3SD, as % of vehicle-control signal; activation over 3SD threshold, % at 10 µM; hit rate 28% among 1,200; AID 2283;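 active means fluorescence ratio rise of at least 3 SD of vehicle wells above their mean, in both replicate wells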;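 further: 0% = vehicle mean plus 3 SD and 100% = vehicle minus unstimulated blank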
KCNQ2 pot conf: rat KCNQ2 channel potentiator confirmation. hit rate 68% among 1,200. CHO-KCNQ2 cells, FluxOR thallium flux fluorescence. AID 2287. potentiation, less the hit threshold, % at 10 µM. shares compounds with KCNQ2 pot;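 active means fluorescence ratio rising 3 SD or more over the vehicle control mean in both replicates, plus primary screen hit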;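 further: peak minus minimum thallium fluorescence divided by baseline after K/Tl stimulus; 0% = vehicle mean plus 3 SD and 100% = vehicle minus unstimulated blank difference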
Kir21 spec: mouse Kir2.1 off-target activity of KCNQ2 potentiators. activity over 3SD threshold, % at 10 µM. shares compounds with KCNQ2 pot. HEK293 Kir2.1, FluxOR thallium flux fluorescence. AID 2345. hit rate 2% among 1,200;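 active means fluorescence ratio rise of at least 3 SD above the vehicle-control mean, seen in both replicates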;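 further: 0% = vehicle mean plus 3 SD and 100% = vehicle minus no-stimulus blank window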
KCNQ2 W236L pot: potentiates the retigabine-insensitive rat KCNQ2 W236L mutant channel | shares compounds with KCNQ2 pot | CHO KCNQ2-W236L, automated patch clamp current | current increase over 3SD of negative controls (%), stronger effect = higher value, % at 25 µM | hit rate 10% among 940;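 active means current increase at least 3 SD of the untreated controls above them in both duplicate recordings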
* marks the source's active call; other numbers are inactive results; i = inactive; x = no result shown. In the library only some 1.6% were active in any assay of this set; here they are far more common.

SMILES	KCNQ2 pot	KCNQ2 inh	Kir21 conf inh	HEK293 ctr	others
CCCCC(CC)CNS(=O)(=O)c1ccc2c(c1)CCN2C(=O)CCC(=O)O (stereo not given)	x	i	i	i
O=Cc1ccc(-c2ccccc2OC(F)(F)F)o1	6.6*	i	i	i	CHO-K1 ctr=-6;KCNQ1 sel pot=-16;KCNQ2 pot conf=-7;Kir21 spec=-18
COc1ccc(S(=O)(=O)NCCc2cn3nc(C)c(C)nc3n2)cc1F	0.46	i	x	x
CCN(CC)CCCNC(=O)c1ccc(N2CCCCC2)c(NS(=O)(=O)c2ccc(C)cc2)c1	x	i	x	x
CC(C)c1ccc(C(C)NC(=S)NC2CCCCC2)cc1 (stereo not given)	16*	i	i	i	CHO-K1 ctr=-3;KCNQ1 sel pot=-20;KCNQ2 pot conf=39*;Kir21 spec=-42;KCNQ2 W236L pot=i
N#Cc1c(C(F)(F)F)cc(-c2ccc(Cl)c(Cl)c2)nc1SCCN1CCOCC1	0.12	i	x	x
Cc1onc(-c2ccccc2)c1C(=O)OCC(=O)NCc1ccc(F)cc1	0.59	i	x	x
Cc1cccc(OCCCC(=O)N2CCCCCC2)c1C	x	i	x	x
COc1ccccc1C(=O)NNC(=O)c1ccc(F)cc1	x	i	x	x
CN1C(=O)/C(=N\OC(=O)c2cccc3ccccc23)c2ccccc21	5.4*	i	i	i	CHO-K1 ctr=-16;KCNQ1 sel pot=-12;KCNQ2 pot conf=-19;Kir21 spec=-36
Oc1c(/C=C/C=C/C=Nc2ccccc2)sc(=S)n1Cc1ccccc1	x	i	x	x
O=c1ccsn1Cc1ccccc1	5.7*	i	x	x	CHO-K1 ctr=-18;KCNQ1 sel pot=-17;KCNQ2 pot conf=-4;Kir21 spec=-63
C(=C\c1ccccc1)/CSc1nnc(-c2ccccn2)n1Cc1ccco1	-5.8	-5.8*	60%*	i
O=C(NC(=S)Nc1ccc2c(c1)C(=O)c1ccccc1C2=O)c1ccc(F)cc1	1.5	i	x	x
Cc1cc(C)c2nc(N(CCCN(C)C)C(=O)c3ccc4c(c3)OCCO4)sc2c1	-5.8	-5.8*	50%*	i
CC(C)(C)C(=O)NCCN1CCN(C(=O)C(C)(C)C)CC1	0.52	i	x	x
C=CCNC(=O)c1ccc(N(Cc2ccc(Cl)cc2)S(C)(=O)=O)cc1	x	i	x	x
Clc1cccc(NCc2nnc(SCc3ccccc3)o2)c1	22*	i	i	i	CHO-K1 ctr=46*;KCNQ1 sel pot=-20;KCNQ2 pot conf=-19;Kir21 spec=-47
COc1cccc(C(=S)N2CCCC2)c1OC	x	i	x	x
Cc1cc(Cl)ccc1NC(=S)N1CCN(C(=O)c2ccco2)CC1	0.23	i	x	x
Cc1cc(C)c2ccc(/C=N/O)nc2c1O	12*	i	i	i	CHO-K1 ctr=147*;KCNQ1 sel pot=12*;KCNQ2 pot conf=-3;Kir21 spec=-17;KCNQ2 W236L pot=i
O=C(CSc1nc(N2CCCCC2)nc(N2CCCCC2)n1)c1ccccc1	32*	i	i	i	CHO-K1 ctr=-6;KCNQ1 sel pot=38*;KCNQ2 pot conf=20*;Kir21 spec=-28;KCNQ2 W236L pot=i
C=CCc1cc(Cl)ccc1OCCCNC(C)C	0.39	i	x	x
NC(=O)SCC(=O)Nc1cccc(Cl)c1	7.7*	i	i	i	CHO-K1 ctr=16*;KCNQ1 sel pot=-6;KCNQ2 pot conf=12*;Kir21 spec=-44;KCNQ2 W236L pot=i
Cc1ccc(S(=O)(=O)Nc2c(Cl)c(Cl)c(O)c3ccccc23)cc1	6.4*	i	i	i	CHO-K1 ctr=-9;KCNQ1 sel pot=68*;KCNQ2 pot conf=-11;Kir21 spec=-45;KCNQ2 W236L pot=i
SMILES	KCNQ2 pot	KCNQ2 inh	Kir21 conf inh	HEK293 ctr	others
Cc1nn(-c2ccccc2)c(Cl)c1/C=C1\SC(=S)NC1=O	13*	i	i	412%*	CHO-K1 ctr=-1;KCNQ1 sel pot=-14;KCNQ2 pot conf=215*;Kir21 spec=-13;KCNQ2 W236L pot=i
Cc1ccc2c(c1)cc(CN(Cc1cccs1)C(=O)c1ccco1)c1nnnn12	1.8	i	x	x
CC(SCC(=O)NC(C)C1CC2CCC1C2)C(=O)O (stereo not given)	x	i	x	x
Cc1ccc(CNC(=O)CN(C(=O)C2(C)CC(=O)N=C3C=CC=CN32)c2cccc(C)c2C)cc1 (stereo not given)	0.68	i	x	x
CC[C@@H](C)[C@H](NC(=O)OC(C)(C)C)c1nnc(S(=O)(=O)Cc2cc(C)ccc2C)o1	x	i	i	i
CCOC(=O)C1=CCN(Cc2ccccc2)CC1	x	i	x	x
CCOC(=O)C1=C(N)Oc2cc(O)ccc2C1c1cccc([N+](=O)[O-])c1 (stereo not given)	x	i	x	x
O=C(Nc1ccccc1)C(Cl)C(=O)c1ccccc1 (stereo not given)	x	i	66%*	70%*
Cn1cc(/C=C(\NC(=O)c2ccccc2)C(=O)N2CCOCC2)c2ccccc21	x	i	x	x
CCOc1cccc(N(C(=O)CCC(=O)Nc2cc(C)on2)C(C(=O)NC(C)(C)C)c2ccc(OC)cc2)c1 (stereo not given)	x	i	x	x
CC(C)(C)NC(=O)C12CC3CC(CC(Cl)(C3)C1)C2	2.4	i	x	x
CCCCNC(=O)[C@H]1N2C(=O)c3c(ccc(OC)c3OC)C2SC1(C)C (stereo not given in full)	0.62	i	x	x
O=C(COc1ccc(Br)cc1)N(Cc1ccccc1)c1ccccn1	x	i	x	x
CCOc1ccc(NC(C)c2cc(Cl)ccc2O)cc1 (stereo not given)	4.5	i	x	x
COc1ccc(F)cc1S(=O)(=O)N1CCN(c2ccccn2)CC1	x	i	x	x
O=S(=O)(c1ccc(Cl)c(NC(=S)Nc2ccccc2N2CCOCC2)c1)N1CCOCC1	0.82	i	x	x
CCOC(=O)[C@@H]1[C@H]2COc3ccc(Br)cc3[C@@H]2N2C(=O)N(c3ccc(C(F)(F)F)cc3)C(=O)[C@@]12C	x	i	x	x
COc1ccc(C(=O)CSc2nc(C(C)(C)C)nc3ccccc23)cc1	13*	i	x	x	CHO-K1 ctr=-7;KCNQ1 sel pot=60*;KCNQ2 pot conf=20*;Kir21 spec=-51;KCNQ2 W236L pot=i
Cc1ccc(CC(CC(=O)O)C(=O)NCc2ccccc2)cc1 (stereo not given)	x	i	x	x
C/C(=C\C(=O)c1ccc(Br)cc1)Nc1ccc(Cl)cc1	x	i	x	x
CCC1(c2ccccc2)NC(=O)N(CC(=O)Nc2ccc(OC)nc2)C1=O (stereo not given)	x	i	x	x
O=c1c2ccccc2c(C=NCCCN2CCOCC2)c(O)n1Cc1ccc2c(c1)OCO2	0.1	i	x	x
c1ccc(CN2c3ccccc3-c3nc4ccccc4n3C2c2ccccn2)cc1 (stereo not given)	x	i	x	x
FC(F)(F)c1ccc(-c2csc(-c3ccno3)n2)cc1	x	i	x	x
CCCCOC(=S)NC(=O)c1sc2ccccc2c1Cl	17*	i	i	446%*	CHO-K1 ctr=-3;KCNQ1 sel pot=47*;KCNQ2 pot conf=83*;Kir21 spec=-15;KCNQ2 W236L pot=i
O=C(NCC(=O)N(CC1CCCO1)C(C(=O)NC1CCCCC1)c1cccnc1)c1cccs1 (stereo not given)	0.94	i	x	x
O=C1C2CC=CCC2C(=O)N1Cc1nnc(-c2ccccc2Br)o1 (stereo not given)	1.5	i	x	x
COc1ccc(S(=O)(=O)N2CCc3ccccc32)cc1OC	0.13	i	52%*	i
COc1ccc(OCC(O)Cn2c(=N)n(Cc3ccccc3)c3ccccc32)cc1 (stereo not given)	x	i	46%*	i

Compound activity deposited in PubChem by Johns Hopkins Ion Channel Center.
